CYP2C9 activ = increases human cytochrome P450 2C9 activity; P11712; recombinant CYP2C9, luciferin-H conversion, luminescence; stronger effect = higher value; factor 1 = untreated enzyme, 0 = blocked; 96,000 compounds, 1.4% hits; activation factor at 5 µM;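 active = activation factor of 2 or more for CYP2C9 at a 5 µM dose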;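 also: 0 = sulfaphenazole-blocked wells and 1 = vehicle-only wells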
F-actin modifier = alters cytoskeleton assembly in HUVEC cells. HUVEC TNFa F-actin phalloidin imaging, high content. inhibition, % at 2 µM. 91,000 compounds, 0.18% hits. AID 836;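 active = inhibition above the batch mean plus 3 SD and confirmed as a hit by visual image inspection, cut at about 30% in these data, passing the limit was not always enough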
E-sel TNF inh = blocks E-selectin expression induced by TNF alpha; HUVEC TNFa-induced E-selectin immunofluorescence, high content; inhibition, % at 2 µM; 120,000 compounds, 0.71% hits; AID 1246;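 active = inhibition above the batch mean plus 3 SD, and confirmed as a hit on visual image review, cut at about 43% in these data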;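 also: 0% = TNF-stimulated DMSO wells and 100% = unstimulated control wells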
CYP2C19 inh = inhibitors of human CYP2C19. CYP2C19 Supersomes, luciferin-H EGE luminescence, 30 min. P33261. inhibition, % at 5 µM. 96,000 compounds, 21% hits;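 active = CYP2C19 inhibition above a set limit at 5 µM in the primary screen, cut at about 50% in these data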;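 also: plate controls were negative control wells for no effect and 2.5 mM tranylcypromine positive control for full effect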
Target sequence (P33261 whole entry, looked up): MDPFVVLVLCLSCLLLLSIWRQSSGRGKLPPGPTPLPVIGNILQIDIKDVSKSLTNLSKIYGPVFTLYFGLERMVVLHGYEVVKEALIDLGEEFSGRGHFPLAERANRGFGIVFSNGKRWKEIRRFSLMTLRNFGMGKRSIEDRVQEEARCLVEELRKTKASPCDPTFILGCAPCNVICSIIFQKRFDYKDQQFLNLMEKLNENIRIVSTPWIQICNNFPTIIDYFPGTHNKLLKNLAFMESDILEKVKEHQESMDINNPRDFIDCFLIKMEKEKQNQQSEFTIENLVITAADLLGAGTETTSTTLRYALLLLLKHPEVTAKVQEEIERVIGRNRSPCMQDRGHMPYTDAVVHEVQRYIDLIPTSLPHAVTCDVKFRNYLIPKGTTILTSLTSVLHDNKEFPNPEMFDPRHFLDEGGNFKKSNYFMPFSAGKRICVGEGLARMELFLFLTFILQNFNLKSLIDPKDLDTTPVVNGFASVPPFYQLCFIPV
CYP2C19 activ = increases human CYP2C19 enzyme activity | AID 1025 | activation factor at 5 µM | 96,000 tested, under 10 active | recombinant CYP2C19, luciferin-H EGE luminescence; stronger effect = higher value; 0 = fully inhibited enzyme, 1 = untreated enzyme;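 active = activation factor of at least 2 at 5 µM in the primary screen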;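 also: 0 = wells with 2.5 mM tranylcypromine and 1 = vehicle-only wells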
CYP2C9 inh = blocks human cytochrome P450 2C9. P11712. CYP2C9 Supersomes, luciferin-H conversion, luminescence. inhibition, % at 5 µM. 96,000 compounds, 20% hits. AID 777;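 active = blocking of liver enzyme CYP2C9 beyond about 50% at 5 µM, limit read from the data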
Starred values were filed as active, the others as inactive; / = not tested or not shown. The list is not random: actives were taken first. Their share in the collection is about 22%.

SMILES	CYP2C9 activ	F-actin modifier	E-sel TNF inh	CYP2C19 inh	CYP2C19 activ	CYP2C9 inh
CN(CC(=O)Nc1ccc(C#N)cc1)Cc1ccc(Cl)cc1Cl	0.1	-5	1	94*	0.1	90*
O=C(O)C1CCCN1S(=O)(=O)c1ccc(Br)s1 (stereo not drawn) (tested in a mixture with another compound)	1.1	7	90*	59*	0.4	-13
CCOc1ccc(-n2c(SCC(=O)Nc3ccc4c(c3)OCO4)nc3ccccc3c2=O)cc1	0.4	4	17	41	0.6	62*
COc1ccc(C2CC(c3c(-c4ccccc4)c4cc(Cl)ccc4[nH]c3=O)=NN2S(C)(=O)=O)cc1OC (stereo not drawn)	1	-23	-10	-24	1.2	-5
Cc1occc1-c1nnc(SCC(=O)NC(=O)NC(C)C)n1N	1.1	32	-6	1	1	-6
CCOC(=O)C(=CNc1cc(C)nn1-c1ccc(C)cc1)C(=O)OCC	0.4	-11	10	48	0.5	65*
CCC(C(=O)N1CCN(c2ccccc2OC)CC1)c1ccccc1 (stereo not drawn)	/	/	3	/	/	/
CC(CCc1ccccc1)NC(=O)C1CCN(c2nnc(-n3cccc3)s2)CC1 (stereo not drawn)	0.9	/	-31	-14	1.1	12
O=C(c1cc(-c2cccs2)nc2ccccc12)N1CCN(S(=O)(=O)c2ccccc2)CC1	0.1	20	-15	84*	0.2	94*
CC(C)(C)c1[nH]nc2c1C(Cc1ccccc1)C(C#N)=C(N)O2 (stereo not drawn)	0.4	/	-18	73*	0.3	59*
Cc1ccc(C(=O)CSc2nccn2-c2ccccc2)cc1	0.7	-24	-26	56*	0.4	31
O=C(NCc1ccccc1)N1CCC(c2nc3ccccc3[nH]2)CC1	0.9	-14	12	-14	1.1	10
CCOC(=O)C1=C(O)C(=O)N(c2ccc(S(N)(=O)=O)cc2)C1c1ccccc1 (stereo not drawn)	0.8	-18	27	3	1	24
CCOC(=O)c1c(C)c(C(=O)NC2CCCCCC2)c(C)n1C	1.6	/	-5	-4	1	-60
Cn1nc(-c2ccc(Cl)cc2)c2cc(C(=O)N3CCCC3)sc21	0.6	6	/	48	0.5	37
Cc1sc(NC(=O)Cn2nc(C(F)(F)F)cc2C)c(C(=O)OC(C)C)c1C	0.4	-9	19	18	0.8	62*
CC1(C)S/C(=N/N=C/c2cccs2)NC1=O	0.6	7	-62	-5	1	44
Cc1ccc(OCc2ccc(C(=O)Nc3nc4ccccc4n3Cc3ccccc3)o2)c([N+](=O)[O-])c1	0.4	1	-8	21	0.8	63*
N=C1/C(=C\c2ccc(SCc3ccco3)o2)C(=O)N=C2SC=NN12	0.3	-28	-22	-5	1	74*
Cc1ccccc1C(=O)NC(=S)Nc1ccc(S(=O)(=O)N2CCN(C)CC2)cc1	0.8	9	-16	31	0.7	23
O=C(c1ccccc1/S(=N/S(=O)(=O)c1ccccc1)N1CCOCC1)N1CCOCC1 (stereo not drawn)	1.1	11	-23	-5	1.1	-12
COc1ccc2c(c1)C1C=CCC1C(c1cc3c(cc1Br)OCO3)N2 (stereo not drawn)	0.2	-35	5	70*	0.3	75*
CCOc1cc(C=O)ccc1OCCSc1ccc(C)cc1	0.3	-34	-24	77*	0.2	70*
COc1cc(NC(=O)CSc2ncccc2C(=O)OC(C)C)cc(OC)c1	0.5	-6	/	70*	0.3	51*
CCc1c(C)c2ccc(OCC(=O)N(C)C)c(C)c2oc1=O	1.1	13	-10	24	0.8	-14
SMILES	CYP2C9 activ	F-actin modifier	E-sel TNF inh	CYP2C19 inh	CYP2C19 activ	CYP2C9 inh
Cc1ccc(N2C(=O)NC(NC(=O)C(C)(C)C)(C(F)(F)F)C2=O)cc1 (stereo not drawn)	/	/	-28	/	/	/
COc1ccc(CNC(=O)CN(c2cc(C)cc(C)c2)S(=O)(=O)c2c(C)noc2C)cc1	0.8	1	/	37	0.6	23
CC(C)CC(=O)Nc1nc(=S)ss1	0.3	-4	/	43	0.6	69*
COC(=O)c1ccc(C2NC(C(=O)O)CS2)cc1 (stereo not drawn)	0.6	-2	2	2	1	40
O=C(CCNS(=O)(=O)c1ccc(Br)s1)NC1CCCC1	2.1*	2	/	13	0.9	-108
CCOC(=O)C1CCCN(CCC(C)c2ccccc2)C1 (stereo not drawn)	0.9	6	19	58*	0.4	10
CCCC(=O)Nc1nnc(-c2ccco2)s1	1.2	11	12	-11	1.1	-20
O=c1c2ccccc2nnn1CSc1nnc(C2COc3ccccc3O2)n1-c1ccccc1 (stereo not drawn)	0.1	/	-78	87*	0.1	90*
CCCCOC(=O)C1=C(C)Nc2ncnn2C1c1cccc(OC)c1 (stereo not drawn)	0.5	-4	-1	68*	0.3	51*
COc1cccc(-n2c(SCC(=O)NC(C)(C)C)nnc2-c2ccoc2C)c1	0.9	3	11	73*	0.3	11
CCn1nnnc1SCC(=O)Nc1nc(-c2cccs2)cs1	/	8	-16	/	/	/
COc1ccccc1NC(=O)Cn1cnc2c1c(=O)n(C)c(=O)n2C	1.1	27	8	-9	1.1	-11
CC(=O)Nc1cccc(NC(=O)c2oc3ccccc3c2C)c1	1.6	/	-16	53*	0.5	-58
COc1ccccc1CNC(=O)c1ccc(NS(=O)(=O)c2c(C)noc2C)cc1	0.2	58	5	12	0.9	78*
COc1ccc(CNC(=O)c2cnccn2)cc1	1.3	-5	8	58*	0.4	-30
O=C(NCc1ccc(OC(F)(F)F)cc1)C1CC(c2c(Cl)cccc2Cl)=NO1 (stereo not drawn)	0.5	-7	-17	87*	0.1	48
COC(=O)C1=C(CSc2nc3ccccc3o2)NC(=O)NC1c1cc(C)ccc1C (stereo not drawn)	0.2	-4	-4	77*	0.2	78*
CCCOc1ccc(C(=O)c2nc3c(n2O)CCCC3)cc1	0.8	33	/	6	0.9	24
O=C(NCCc1ccccc1)C1CCN(Cc2ccccc2F)CC1	/	/	-10	/	/	/
O=C(NC(=S)Nc1ccc(Cl)cn1)C12CC3CC(CC(C3)C1)C2	/	/	-15	/	/	/
CCn1c(SCC(=O)N2CC(=O)Nc3ccccc32)nnc1-c1ccoc1C	0.9	15	0	15	0.9	11
Cc1ccc(C(=O)C2CCN(CC(=O)Nc3ccc4c(c3)OCCO4)CC2)cc1	0.4	23	-25	23	0.8	62*
Cc1ccccc1-c1nc(S(=O)(=O)c2ccc(Cl)cc2)c(NCCN2CCOCC2)o1	0.6	2	-1	35	0.6	36
Cc1ccccc1OCCN1C(=O)NC2(CCc3ccccc32)C1=O (stereo not drawn)	2*	10	-30	35	0.7	-95

Screens: PubChem, several laboratories
